# Results reported in ChEMBL document CHEMBL1201862, “PubChem BioAssay data set” (2004).
# Where “and” joins values, the source holds several entries; their conditions need not be identical. Equal values may be shown once. Screen size: about 400,000 compounds; about 2,100 (0.53%) were called active. About 14% were inconclusive and are not listed. No rule for the calls is given here. The entries come from a sample that favours actives as a whole.
# Molecular target: Ataxin-2 (Homo sapiens) (UniProt Q99700)
# Sequence (Q99700 whole entry): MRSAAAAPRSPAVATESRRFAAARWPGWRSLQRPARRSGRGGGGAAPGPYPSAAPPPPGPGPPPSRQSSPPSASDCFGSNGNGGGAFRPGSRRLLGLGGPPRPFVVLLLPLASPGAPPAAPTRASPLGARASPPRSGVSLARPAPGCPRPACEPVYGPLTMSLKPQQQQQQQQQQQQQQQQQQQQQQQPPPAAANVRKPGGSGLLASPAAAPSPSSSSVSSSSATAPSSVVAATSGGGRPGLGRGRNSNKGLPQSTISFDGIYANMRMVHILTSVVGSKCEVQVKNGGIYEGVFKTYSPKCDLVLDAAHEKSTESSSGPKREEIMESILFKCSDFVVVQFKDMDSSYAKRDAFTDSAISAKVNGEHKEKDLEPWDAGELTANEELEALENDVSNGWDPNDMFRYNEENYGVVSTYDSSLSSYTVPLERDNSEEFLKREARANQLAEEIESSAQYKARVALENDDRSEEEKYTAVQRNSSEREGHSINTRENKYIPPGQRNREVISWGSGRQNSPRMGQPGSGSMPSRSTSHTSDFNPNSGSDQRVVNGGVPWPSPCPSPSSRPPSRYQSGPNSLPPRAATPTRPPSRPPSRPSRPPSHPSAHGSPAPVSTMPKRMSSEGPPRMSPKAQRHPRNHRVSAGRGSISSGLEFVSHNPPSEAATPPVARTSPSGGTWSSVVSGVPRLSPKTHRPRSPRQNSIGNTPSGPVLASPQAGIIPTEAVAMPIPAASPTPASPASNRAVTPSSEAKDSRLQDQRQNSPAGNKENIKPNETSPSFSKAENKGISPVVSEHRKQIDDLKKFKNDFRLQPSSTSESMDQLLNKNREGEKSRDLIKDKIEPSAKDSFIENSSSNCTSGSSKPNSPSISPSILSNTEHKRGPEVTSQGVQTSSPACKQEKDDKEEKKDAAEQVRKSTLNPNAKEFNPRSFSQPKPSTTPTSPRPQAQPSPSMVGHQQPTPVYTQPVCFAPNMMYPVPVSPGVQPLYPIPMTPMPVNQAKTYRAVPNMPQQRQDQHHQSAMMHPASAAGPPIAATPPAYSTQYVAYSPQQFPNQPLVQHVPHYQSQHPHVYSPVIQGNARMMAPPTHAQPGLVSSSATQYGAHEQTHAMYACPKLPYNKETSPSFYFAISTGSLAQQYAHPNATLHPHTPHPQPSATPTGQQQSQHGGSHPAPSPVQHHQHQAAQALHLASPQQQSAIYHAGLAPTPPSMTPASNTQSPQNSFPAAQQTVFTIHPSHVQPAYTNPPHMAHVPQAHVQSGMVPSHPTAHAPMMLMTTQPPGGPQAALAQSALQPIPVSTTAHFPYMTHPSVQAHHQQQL
# Experiment: qHTS for Inhibitors of ATXN expression.
# Type: functional
row,Compound,Potency
1,COCCNc1nc(NCc2ccc(NC(C)=O)cc2)c2sc(-c3ccccc3)cc2n1,31.6 µM (active)
2,CCn1c(=N)c(C(=O)NC)cc2c(=O)n3cccc(C)c3nc21,inactive
3,O=C(O)c1ccccc1N(c1ccccc1)c1ccccc1,inactive
4,Fc1ccc(NC(=S)N2CCSC2c2cccs2)cc1 (stereo unspecified),inactive
5,C=CC[C@H](CC(=O)N(CCO)Cc1ccccc1)C(=O)N[C@H](COC(=O)[C@@H](CC=C)CC(=O)OC(C)(C)C)c1ccccc1,35.5 µM (active)
6,COc1cc(/C=C/C(=O)OCC(=O)Nc2ccc([N+](=O)[O-])cc2)ccc1O,inactive
7,COc1ccc(-c2nc3ccccc3c(=O)n2CCOc2c(C)cccc2C)cc1,inactive
8,Cc1c(N=C2N=C(NC(=O)c3ccc(F)cc3)c3ccccc32)c(=O)n(-c2ccccc2)n1C,inactive
9,Cc1cccn2c(=O)c3cc(C(=O)NCc4cccnc4)c(=N)n(CCCO)c3nc12,inactive
10,Cc1ccc2c(Cl)cc(Cl)c(OCC(=O)O)c2n1,inactive
11,CCOc1ccc(N(C)S(=O)(=O)c2c[nH]cn2)cc1,inactive
12,NNC(=O)c1oc2nc(-c3ccccc3)cc(-c3ccco3)c2c1N,inactive
13,C=CCn1c(S)nnc1-c1oc2nc(-c3ccccc3)cc(-c3ccccc3)c2c1N,inactive
14,CC1=C(C)C(=O)N(C(C)CCc2ccccc2)C1=O (stereo unspecified),inactive
15,CCCc1cc(=O)oc2cc(OCC(=O)NCCN3CCOCC3)c(Cl)cc12,inactive
16,NC(c1csc(Nc2ccc(C(=O)c3ccccc3)cc2)n1)C1CCCCC1 (stereo unspecified),31.6 µM (active)
17,Cc1nc2ccc(NS(=O)(=O)c3c(F)cc(F)cc3Br)cc2s1,inactive
18,C[C@@H]1CN([C@@H](C)CO)S(=O)(=O)c2ccc(C#Cc3cccc(F)c3)cc2O[C@H]1CN(C)S(=O)(=O)c1cn(C)cn1,39.8 µM (active)
19,COc1ccc(-n2cc(-c3ccccc3)c3c(NN4CCOCC4)ncnc32)cc1,inactive
20,O=C1c2c(O)ccc(O)c2C(=O)c2c(NCCNCCO)ccc(NCCNCCO)c21,2.99 µM (active) and 20 µM (active)
21,CCOC(=O)c1c(CSC(=N)N)n(C)c2cc(Br)c(OC(C)=O)cc12,35.5 µM (active)
22,CCOC(=O)c1cnc2ccc3ccccc3c2c1O,inactive
23,COc1ccc(C2c3c(ncn(CCCO)c3=N)Oc3ccc4ccccc4c32)cc1 (stereo unspecified),25.1 µM (active)
24,COc1cccc(/C=C/C(=O)Nc2cccc(C(C)=O)c2)c1OC,inactive
25,NS(=O)(=O)c1ccc(CNC(=O)/C=C/c2ccco2)cc1,inactive
26,COc1ccccc1C1=NC(c2ccccc2)CN1c1ccccc1 (stereo unspecified),inactive
